Results on 24 sequences are retold here after the supplement of paper PMC10338343.

± gives the standard deviation.

The assay has as its system MILI (PIWIL2) piRISC loaded with L1MC piRNA (26 nt). Briefly: pre-steady-state target cleavage rate (min^-1); guide: L1MC piRNA 5'p-UAACUAAAUACUAUGCAAGCUGUAGG; MIWI and MILI are mouse PIWI proteins and EfPiwi is from a freshwater sponge; tags in brackets are library labels; higher = faster piRNA-guided slicing of the target. To be noted: auxiliary factor: 500 nM mouse GTSF1. Summed up: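 The method was Cleave-'n-Seq, in which uncleaved targets from a transcribed, DNA-blocked target RNA library were sequenced after exposure to active affinity-purified piRISC carrying one synthetic guide, with or without GTSF1 partner protein. Reactions contained 0.1 nM library, 1 nM piRISC and, where present, 500 nM GTSF1 in HEPES–potassium acetate buffer at 33 °C for 0–8 or 0–960 min. Reads were normalised to depth and to weakly complementary targets, three trials were pooled, and k3 was capped at 0.0001 min^-1. The pre-steady-state cleavage rate came from a burst-and-steady-state fit.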
As to UCCUGGAACAGCUUGCGUAGUAUUUAGUUA, the “pre-steady-state target cleavage rate” value was 0.277 ± 0.016.

In the case of UCCUGGUACAGCAUGCAUAGUAUUUAGUUA, the “pre-steady-state target cleavage rate” value was determined as 0.268 ± 0.02.

Take UCCUGCUUCAGCUUGGAUAGUAUUUAGUUA: the “pre-steady-state target cleavage rate” value came out at 0.268 ± 0.015.

As for UCCUGGAUGUCGACGCAUAGUAUUUAGUUA, the “pre-steady-state target cleavage rate” value worked out at 0.0214 ± 0.0042. Under “UCCUGGAACAGCUUGCAUAGUAUUUAGUUA [g2:g23:cont:t1A]” stands 0.297 ± 0.019. As for UCCUGGAUGAGCUUGCAUAGUAUGUUAGUUA, the “pre-steady-state target cleavage rate” value came out at 0.157 ± 0.021. For UCCUCCUACAGCUUGCUUAGUAUUUUGUUA the value was 0.133 ± 0.016; for UCCUGGUACAGCAUGCAUAGUAUUAAGUUA, 0.292 ± 0.06. As for UCCUGGUACAGCUUGCAUAGUAUUUAGUAA, the “pre-steady-state target cleavage rate” value worked out at 0.283 ± 0.036. For UCCUCCUACAGCUUGCAAAGUAUUUAGUUA, the “pre-steady-state target cleavage rate” value was 0.167 ± 0.014. Under UCCUGCUACAGCUUGCAUAGUAUAUUAGUUA stands 0.389 ± 0.042; under UCCUGGAUGAGCUUGCACAGUAUUUAGUUA, 0.172 ± 0.014; under UCCUCCUACAGGUAGCAUAGUAUUUAGUUA, 0.273 ± 0.013. On to UCCUGGAUGAGCUUGGAUAGUAUUUAGUUA, for which the “pre-steady-state target cleavage rate” value worked out at 0.163 ± 0.011. As for UCCUGCUACAGUUGCAUAGUAUUUAGUUA, the “pre-steady-state target cleavage rate” value came to 0.256 ± 0.019. Under UCCUGCAACAGCUUGCAUAGUUUUUAGUUA stands 0.0613 ± 0.0099.

Turning to UCCUCCUACGAGCUUGCAUAGUAUUUAGUUA, the “pre-steady-state target cleavage rate” value worked out at 0.163 ± 0.018. For UCCUCCUACAGCUUGCAUAGUAUUUUCUAA the value was 0.143 ± 0.028; for UCCUGGAUGAGCUUGCAUAGUUUUUAGUUA, 0.0248 ± 0.0073; for UCCUGCUACAGGUUGCAAAGUAUUUAGUUA, 0.143 ± 0.013.

Consider UCCUGGAACAGCAUUGCAUAGUAUUUAGUUA, for which the “pre-steady-state target cleavage rate” value stood at 0.233 ± 0.024.

As to UCCUGCUUCAGCUUGCAAAGUAUUUAGUUA, the “pre-steady-state target cleavage rate” value came to 0.122 ± 0.0063.

On to UCCUGGAUGUGCUUGUAUAGUAUUUAGUUA, for which the “pre-steady-state target cleavage rate” value worked out at 0.142 ± 0.017.

Regarding UCCUCCUACAGCUUGCAUAGUAUAUAGUUA, the “pre-steady-state target cleavage rate” value was determined as 0.242 ± 0.026.
